# From PubChem BioAssay AID1259313 (Sanford-Burnham Center for Chemical Genomics, 2017)
# Among all 340,000 compounds or so, about 8,500 (2.5%) were called active. Only a selection was taken, and actives are over-represented in it overall. A number with no mark means an inactive call.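 Rule for the calls: active = melting temperature shift of at least 10% of the positive control shift, at one fixed dose; inactive = the rest.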
# Test system: Glutamate receptor ionotropic, NMDA 3A (GRIN3A) ligand-binding domain
# Assay: NR3A LBD thermal stabilization by compounds – biophysical, differential scanning fluorimetry, uHTS, primary screen (AID 1259313)
# Conditions: at 25 µM, hits give high values, 0% = protein alone, 100% = glycine-bound protein
row,Compound,Tm shift relative to glycine control
1,C=CCn1c(C)cc(C2=NNC(=NCC)SC2)c1C,-0.92%
2,COCCN1C(=O)N(c2ccc(Cl)cc2)C(=O)C1CC(=O)Nc1cc(OC)cc(OC)c1 (stereo not drawn),0.08%
3,Nc1nnc(SCC(=O)Nc2ccc3nc(SCC(=O)Nc4ccccc4)sc3c2)s1,29.3% (active)
4,Cc1ccc(Nc2nc(C)cc(C)c2C(N)=O)cc1,-2.09%
5,Cc1cc(Cl)ccc1C(=O)C1CCCN(C(=O)CCN2CCCO2)C1 (stereo not drawn),-1.36%
6,O=C(Nc1ccc(Cl)cc1)/C(=C1\CCCN1)[N+](=O)[O-],-1.33%
7,NCC(=O)c1cccc2ccc[n+]([O-])c12,7.2%
8,Cc1cccc(N=C2NN=C(c3c[nH]c4ccccc34)CS2)c1,19.3% (active)
9,CC1=CC(=C(C#N)c2nc3ccccc3s2)C=C(C)N1c1ccc(F)cc1F,-4.96%
10,Cc1cc(C(=O)N/N=C/c2cc([N+](=O)[O-])cc(C)c2O)n[nH]1,-7.09%
11,Cc1cc(NCc2ccco2)n2c(nc3ccccc32)c1C#N,19.7% (active)
12,COc1ccc(NC(=O)COC(=O)c2ccc(NS(=O)(=O)/C=C/c3ccccc3)cc2)cc1,20.6% (active)
13,CSc1nc2ccc(NC(=O)c3c(F)cccc3F)cc2s1,3.67%
14,Cc1ccc(S(=O)(=O)N(C)c2nc3ccccc3n3c(C(C)C)nnc23)cc1,1.79%
15,CCC(=O)N1CCN=C1SCc1ccc(F)cc1,1.29%
16,COc1cc2ccccc2cc1C(=O)Nc1ccccc1C,3.64%
17,O=C(Cn1cc(/C=N/NC(=O)c2cccc(C(F)(F)F)c2)c2ccccc21)Nc1ccc(F)cc1,15.8% (active)
18,O=C(CCN1C(=O)c2ccccc2C1=O)NNC(=O)c1ccc(Cl)cc1Cl,-1.46%
19,COc1ccccc1NC(=O)c1cc(N2C(=O)C3C4CCC(C4)C3C2=O)ccc1Cl (stereo not drawn),-3.68%
20,COc1ccc(CCNC(=O)CCCCCNC(=O)N2CCn3c2nc2ccccc23)cc1OC,-1.29%
21,Cc1ccc2nc(-c3ccc(NC(=O)c4cccnc4)cc3)oc2c1,24% (active)
22,NS(=O)(=O)c1ccc(NC(=O)COC(=O)c2c3c(nc4ccccc24)/C(=C\c2ccc4c(c2)OCO4)CCC3)cc1,38% (active)
23,COc1cc(/C=C2/C(=O)ON=C2C)ccc1OCc1cccc(F)c1,-26.4%
24,CCc1ccc(NC(=O)Cn2nc(C)c([N+](=O)[O-])c2C)cc1,-12.5%

row,Compound,Tm shift relative to glycine control
1,COc1ccc(C)cc1S(=O)(=O)N(CC(=O)Nc1cccc([N+](=O)[O-])c1)c1ccc(C)cc1,17.5% (active)
2,CCOc1ccccc1NC(=O)Cn1ncc2ccc([N+](=O)[O-])cc21,1.06%
3,COc1ccc(CCn2nnnc2C(c2ccccc2)N2CCN(C)CC2)cc1OC (stereo not drawn),10.2% (active)
4,NS(=O)(=O)c1cccc(NC(=O)CSc2nc3ccccc3n2-c2ccccc2)c1,-3.25%
5,Cc1c(/C=N\NC(=O)c2cc3ccccc3o2)c2ccccc2n1C,2.79%
6,COc1ccc(CCNC(=O)COC(=O)Cc2cc(OC)c(OC)c(OC)c2)cc1,-0.75%
7,CCOC(=O)CNc1nc(Cl)nc(Nc2ccccc2)n1,-0.5%
8,O=C(c1ccc[nH]c1=S)N1CCN(S(=O)(=O)c2ccc(Br)cc2Cl)CC1,-0.43%
9,COc1ccc(NC(=O)c2cc(-c3ccc(C)o3)nc3ccccc23)cc1,3.74%
10,Cc1ccc(-c2nn(-c3ccccc3)cc2/C=C/C(=O)Nc2cccc(S(N)(=O)=O)c2)cc1,28.9% (active)
11,COc1ccc(OC)c(S(=O)(=O)N2CCCC(C(=O)NCCc3ccccc3)C2)c1 (stereo not drawn),0.67%
12,COc1ccc(NS(=O)(=O)c2ccc(C)c(C(=O)NNC(=O)c3csc(N4CCOCC4)n3)c2)cc1,0.91%
13,O=C(O)c1ccc(NC(=O)c2cn(-c3ccccc3)nc2-c2ccc(Cl)cc2)cc1,12% (active)
14,O=C(CN1CCOCC1)Nc1c2c(nc3c1CCC3)CCC2,10.2% (active)
15,CCc1ccnc(NS(=O)(=O)c2ccc3c(c2)OCCO3)c1,-2.2%
16,CCOc1ccc(S(=O)(=O)Nc2nccs2)cc1,-0.76%
17,Cc1ccc(Nc2c(O)nc[nH]c2=O)cc1C,-3.98%
18,Cc1cc(NC(=O)Nc2ccc(Cl)cc2)n(-c2ccccc2)n1,3.84%
19,O=C(O)CC1(CC(=O)Nc2cccc(C(F)(F)F)c2)CCCC1,-1.43%
20,CCCc1cc(-c2nc(-c3ccc(C)cc3)cs2)ccn1,-8.16%
21,CSCCC(NS(=O)(=O)c1ccc(C)cc1)C(=O)N(C)CC(=O)Nc1ccccc1Br (stereo not drawn),0.34%
22,c1c2c(cc3sc(N4CCCCC4)nc13)OCCO2,8.4%
23,CC(C)(C)NC(=O)NC(=O)COC(=O)C1c2ccccc2Oc2ccccc21,-5.02%
24,O=C(CCCCCn1c(=S)[nH]c2cc3c(cc2c1=O)OCO3)N1CCN(c2ccc(F)cc2)CC1,11.6% (active)

row,Compound,Tm shift relative to glycine control
1,CN(C)CCCn1c(SCc2ccc(Cl)cc2)nnc1-c1ccncc1,-5.52%
2,CCOc1ccc(NC(=O)CN(C)C(=O)CSc2ccccc2)cc1OCC,-0.35%
3,CC(C)(C)C(=O)COC(=O)c1cc(S(=O)(=O)N2CCCCC2)ccc1N1CCOCC1,-1.85%
4,CC1CN(C(=S)Nc2ccc(S(N)(=O)=O)cc2)CC(C)O1 (stereo not drawn),-1.98%
5,C#CCNC(=O)C1=C[C@@H](c2ccccc2)[C@H](CCCO)[C@@H](OCC)O1,-1.23%
6,COc1cccc(-n2c(SCC(=O)c3c[nH]c4ccccc34)nc3ccccc3c2=O)c1,8.21%
7,COc1ccc(-c2cc(C(=O)n3cnc4ccccc43)c3ccccc3n2)cc1,-1.16%
8,COc1ccc(CNC(=O)CN2CCC(n3nnc4cc(F)ccc43)CC2)cc1,0.17%
9,CSc1nc(N(C)NC(=O)c2cccc(C)c2)c2ccccc2n1,3.17%
10,O=C(COc1ccccc1)Nc1ccc(F)cc1,-8.63%
11,O=C(NCc1cccnc1)c1cccc(-c2cc3ccccc3oc2=O)c1,-2.7%
12,CN(Cc1ccc(F)cc1Cl)S(=O)(=O)c1cccs1,1.26%
13,Cc1c(C(=O)Nc2cccc(S(=O)(=O)N3CCOCC3)c2)oc2ccccc12,-5.92%
14,Fc1ccc(OCc2nn3c(Cn4nnc5ccccc54)nnc3s2)cc1,2.39%
15,COc1ccc(-c2nc(N)ncc2-c2ccc(Cl)cc2)c(O)c1,-3.97%
16,Cc1ccccc1-n1nnnc1SCCCC(=O)c1ccc(F)cc1,3.17%
17,CCOCCCNC(=O)C(NC(=O)CNC(=O)c1ccccc1)c1ccc(C)cc1 (stereo not drawn),-0.17%
18,O=C(CN1CCOCC1)Nc1c(Cl)cc(Cl)cc1Cl,-2.33%
19,O=C(Nc1cc(C(F)(F)F)ccc1Cl)C(=O)N1CCCCC1,-10.1%
20,C/C(Cc1ccccc1)=N\NC(=O)CNC(=O)c1ccc2c(c1)OCCO2,12.5% (active)
21,COc1ccc(NS(=O)(=O)c2ccc(NC(=S)NC(=O)/C=C/c3ccc(C)cc3)cc2)nn1,-7.2%
22,COC(=O)c1ccc(CN(c2ccccc2OC)S(=O)(=O)c2cccs2)o1,0%
23,COc1cc(NC(=O)COc2ccccc2Cl)ccc1NC(=O)C(C)C,-1.36%
24,O=C(Nc1ccc(N2CCOCC2)nc1)c1c(F)cccc1F,1.58%

row,Compound,Tm shift relative to glycine control
1,CC(=O)Nc1ccc(C(=O)CSc2nc3ccc(C)cc3[nH]2)cc1,-17.4%
2,COc1ccc(CCNC(=O)COC(=O)Cc2cccc(F)c2)cc1,15.5% (active)
3,CCCn1c(=O)c2c(C(F)(F)F)cc(-c3cccs3)nc2n(CCC)c1=O,0.77%
4,Oc1c(Br)cc(/C=N/NC(=S)NCC2CCCO2)cc1Br (stereo not drawn),1.71%
5,COc1ccc(OCC(=O)OCCN(C)C)cc1,-1.53%
6,COC(=O)c1ccc(NC(=O)c2cc(Cl)ccc2OC)cc1,-3.8%
7,CCN1C(=O)[C@H]2[C@@H](c3ccc(SC4CCCCC4)c(OC)c3)N[C@@](Cc3ccccc3)(C(=O)OC)[C@H]2C1=O,15.5% (active)
8,COc1ccc(NC(=O)Cn2nnc(C(=O)NCCc3ccc(OC)c(OC)c3)c2N)cc1,-0.6%
9,COCCn1nnnc1C(c1ccccc1Cl)N1CCN(c2ccccc2OC)CC1 (stereo not drawn),2.04%
10,O=C(COC(=O)c1ccccc1Cl)NC1CCCCCCC1,1.11%
11,COc1ccc(CCN2CC(C(=O)OCC(=O)NCc3ccccc3Cl)CC2=O)cc1OC (stereo not drawn),-0.25%
12,CCOc1ccc(CN2CCN(Cc3ccc(C)o3)CC2CCO)cc1 (stereo not drawn),1.84%
13,c1ccc2cc3c(NCCN4CCOCC4)ccnc3cc2c1,-8.16%
14,O=C1NC(c2ccccc2)Cc2ccncc21 (stereo not drawn),0.42%
15,CCc1ccccc1NC(=O)CSc1nnc([C@@H](NC(=O)OC(C)(C)C)C(C)CC)o1 (stereo partly drawn),-1.3%
16,Cc1cc(Cl)c(S(=O)(=O)N(C)C)cc1OCC(N)=O,10.2% (active)
17,O=C(NNc1c2ccccc2nc2ccccc12)c1cc2ccccc2cc1O,30.2% (active)
18,Cc1ccc(C(=O)NNC(=O)c2cccs2)cc1,0.08%
19,CC1=NCCN1S(=O)(=O)c1cccc([N+](=O)[O-])c1,0.43%
20,Cc1ccc(CNC(=O)Cn2cnc3c(NCc4ccccc4)ncnc32)o1,3%
21,O=C(CN1CCN(S(=O)(=O)c2ccc3ccccc3c2)CC1)NC(=O)NC1CCCCC1,-9.92%
